Assay results published in the supplement of paper PMC9262897, “Low-cost anti-mycobacterial drug discovery using engineered E. coli” (Nature Communications, 2022).
Structures can show the parent of a compound that is named as a salt. ± gives the standard deviation of the averaged measurements.

Tests used:
Experiment in all cases: growth (OD600 after 10 h); higher = more growth (less inhibition)
[1] = system: E. coli TESEC Alr+ wild-type control; settings: compound 0.1 mM; raw OD600 reference: median of DMSO wells 0.241, cell-free background 0.041
Procedure: (§1)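 TESEC Mtb Alr E. coli, or the Alr+ wild-type control, in 384-well plates with Prestwick library compounds at 0.1 mM and 1% DMSO, across arabinose induction levels of 1E3 to 1E7 nM. Growth is read as OD600 after 10 h at 37 °C in triplicate biological replicates.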

E. coli TESEC Mtb Alr [2] = settings: compound 0.1 mM
Procedure: as §1

E. coli TESEC Mtb Asd = settings: compound 0.1 mM
Procedure: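 TESEC E. coli strains in which the native enzyme is deleted and replaced by arabinose-inducible Mtb Asd, DapB, CysH or TrpD, each grown in its selective medium. Strains were screened against the Prestwick library at 0.1 mM and 1% DMSO in 384-well format at low and high arabinose induction. Growth is read as OD600 after 10 h in triplicate.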

[3] = system: E. coli TESEC Alr+ wild-type control; settings: compound 0.1 mM; raw OD600 reference: median of DMSO wells 0.49, cell-free background 0.052
Procedure: (§2)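 TESEC Mtb Alr E. coli (ΔaraC ΔtolC ΔentC Δalr ΔdadX, arabinose-inducible Mtb Alr) or the Alr+ wild-type control strain, grown in defined M9-fructose medium without D-alanine in 96-well plates with Prestwick library compounds at 0.1 mM and 1% DMSO. Low Alr induction is 0.1 µM arabinose and high induction is 10 mM arabinose.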

E. coli TESEC Mtb Alr [4] = settings: compound 0.1 mM; remark: listed apart in the source
Procedure: as §2

[5] = arabinose 1000 nM, raw OD600 reference: median of DMSO wells 0.294, cell-free background 0.041
[6] = arabinose 10000 nM, raw OD600 reference: median of DMSO wells 0.264, cell-free background 0.041
[7] = arabinose 100000 nM, raw OD600 reference: median of DMSO wells 0.201, cell-free background 0.041
[8] = arabinose 1000000 nM, raw OD600 reference: median of DMSO wells 0.193, cell-free background 0.041
[9] = arabinose 10000000 nM, raw OD600 reference: median of DMSO wells 0.146, cell-free background 0.041
[10] = arabinose induction (level): High, raw OD600 reference: median of DMSO wells 0.331, cell-free background 0.041
[11] = arabinose induction (level): Low, raw OD600 reference: median of DMSO wells 0.417, cell-free background 0.041
[12] = arabinose 100 nM, raw OD600 reference: median of DMSO wells 0.413, cell-free background 0.052
[13] = arabinose 10000000 nM, raw OD600 reference: median of DMSO wells […], cell-free background 0.052

| Structure (SMILES) | growth [1] | growth (E. coli TESEC Mtb Alr [2]; [5]) | growth (E. coli TESEC Mtb Alr [2]; [6]) | growth (E. coli TESEC Mtb Alr [2]; [7]) | growth (E. coli TESEC Mtb Alr [2]; [8]) | growth (E. coli TESEC Mtb Alr [2]; [9]) | growth (E. coli TESEC Mtb Asd; [10]) | growth (E. coli TESEC Mtb Asd; [11]) | growth [3] | growth (E. coli TESEC Mtb Alr [4]; [12]) | growth (E. coli TESEC Mtb Alr [4]; [13]) |
| --- | --- | --- | --- | --- | --- | --- | --- | --- | --- | --- | --- |
| O=C1CCC(N2C(=O)c3ccccc3C2=O)C(=O)N1 (configuration not stated) [Thalidomide] | 0.248 ± 0.0061 | 0.283 ± 0.0041 | 0.269 ± 0.014 | 0.204 ± 0.012 | 0.192 ± 0.0034 | 0.135 ± 0.0057 | 0.392 ± 0.098 | 0.461 ± 0.035 | 0.513 ± 0.072 | 0.424 ± 0.0084 | 0.346 ± 0.0072 |
| CN(CCCN1c2ccccc2CCc2ccccc21)CC(=O)c1ccc(Cl)cc1 [Lofepramine] | 0.133 ± 0.0019 | 0.199 ± 0.0064 | 0.127 ± 0.0072 | 0.194 ± 0.0099 | 0.0713 ± 0.0042 | 0.159 ± 0.0095 | 0.27 ± 0.062 | 0.196 ± 0.025 | 0.343 ± 0.013 | 0.4242 ± 0.0042 | 0.202 ± 0.017 |
| CCCCC1C(=O)N(c2ccccc2)N(c2ccccc2)C1=O [Phenylbutazone] | 0.17293 ± 0.00015 | 0.224 ± 0.0029 | 0.234 ± 0.023 | 0.124 ± 0.0055 | 0.0869 ± 0.0014 | 0.132 ± 0.0036 | 0.145 ± 0.0034 | 0.261 ± 0.083 | 0.576 ± 0.075 | 0.399 ± 0.0095 | 0.283 ± 0.034 |
| Cc1ccc(C(=O)c2cc(O)c(O)c([N+](=O)[O-])c2)cc1 [Tolcapone] | 0.04277 ± 0.00032 | 0.0471 ± 0.0057 | 0.04323 ± 0.00038 | 0.0445 ± 0.00061 | 0.04313 ± 0.00042 | 0.0485 ± 0.00089 | 0.0527 ± 0.0018 | 0.0521 ± 0.0091 | 0.065 ± 0.0022 | 0.0574 ± 0.0008 | 0.0554 ± 0.00035 |
| CCN[C@H]1C[C@H](C)S(=O)(=O)c2sc(S(N)(=O)=O)cc21 [Dorzolamide hydrochloride] | 0.24 ± 0.0034 | 0.296 ± 0.003 | 0.293 ± 0.013 | 0.211 ± 0.038 | 0.187 ± 0.0042 | 0.15 ± 0.0023 | 0.216 ± 0.014 | 0.355 ± 0.06 | 0.47 ± 0.0087 | 0.4329 ± 0.0026 | 0.337 ± 0.019 |
| CCOC(=O)C1=C(C)NC(C)=C(C(=O)OCC)C1c1ccccc1/C=C/C(=O)OC(C)(C)C [Lacidipine] | 0.2596 ± 0.0023 | 0.308 ± 0.013 | 0.247 ± 0.0068 | 0.201 ± 0.017 | 0.119 ± 0.0029 | 0.156 ± 0.0078 | 0.299 ± 0.12 | 0.346 ± 0.043 | 0.521 ± 0.056 | 0.429 ± 0.017 | 0.322 ± 0.023 |
| NS(=O)(=O)c1cc2c(cc1Cl)N=C(CSCc1ccccc1)NS2(=O)=O [Benzthiazide] | 0.241 ± 0.008 | 0.292 ± 0.023 | 0.254 ± 0.0055 | 0.171 ± 0.017 | 0.169 ± 0.0062 | 0.132 ± 0.0022 | 0.286 ± 0.026 | 0.487 ± 0.025 | 0.606 ± 0.051 | 0.405 ± 0.0095 | 0.3136 ± 0.0011 |
